TDP-43 yeast inh: inhibitors of TDP-43 toxicity in yeast. 410,000 compounds, 1.8% hits. TDP-43 expressing yeast growth rescue, BacTiter-Glo, 24 h. Potency, µM (highest dose often 46.1 µM), without a hit: at the highest dose growth rescue (activation), actives largely listed as activators; further: % of control where 0% means no effect; nearly all actives have a fitted effect of over 50% in size
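Readout is BacTiter-Glo luminescence of cell growth, so inhibitors register as activators. TDP-43-expressing yeast at OD600=0.02 in galactose medium, after raffinose pregrowth to mid-log, were incubated with compound for 24 hr at 30 deg C.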
Abeta rescue: restores growth of yeast expressing A-beta42 peptide | yeast expressing A-beta42, growth rescue, OD600, 48 h; response scale: 0% DMSO, 100% iron-clioquinol control | Potency, µM (highest dose often 46.1 µM), usual class: activators | 410,000 compounds, 0.063% hits; further: nearly all actives have a fitted effect of over 55% in size
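Growth rescue measured by 600 nm absorbance after 48 h yeast culture at 30 C with compound. Values normalized between DMSO and an equimolar ferric chloride plus clioquinol control.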
aSyn yeast inh: inhibitors of alpha-synuclein toxicity in yeast | Yeast expressing alpha-synuclein, growth rescue, BacTiter-Glo, 24 h | Potency, µM (titrated, usually from 46.1 µM), inactives show at the top dose growth rescue (activation), hits mostly activators | 370,000 compounds, 0.14% hits | AID 652106; further: % of control where 0% means no effect; nearly all actives have a fitted effect of over 65% in size
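Rescue of yeast growth: cells expressing toxic alpha-synuclein, induced in galactose at OD600 0.02, incubated with compound 24 h at 30 C. ATP luminescence quantified growth; inhibitors of toxicity appear as activators.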
FUS yeast rescue: FUS proteinopathy suppression in yeast | S. cerevisiae FUS-expressing, growth rescue, OD600, 24 h | Potency, µM (doses to about 76.6 µM), usual class: activators | 390,000 compounds, 0.24% hits | AID 1347120;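 further: plate controls were DMSO vehicle for no effect and reference control for full effect; nearly all actives have a fitted effect of over 55% in size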
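Toxicity suppression screen in FUS-yeast. Cells induced with 2% galactose, starting OD 0.005, treated 24hr at 30C with compounds at multiple final concentrations; growth by OD600.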
* marks the source's active call; other numbers are inactive results; i = inactive; u = inconclusive; x = not tested or not shown; [ ] = another dose, or the depositor's remark. Most compounds without a hit are left out; they make up all but 2.1% or so of the library. The call rests on the fitted dose curve; in most records, active means well fitted curve in the direction sought with a large enough effect; inconclusive means small, poorly fitted or top-dose-only effect, or another doubt; inactive means no such curve, though single readings can be large; an effect the other way counts as inactive or inconclusive. Potency means the concentration at half of the fitted maximal effect.

SMILES	TDP-43 yeast inh	Abeta rescue	aSyn yeast inh	FUS yeast rescue
Cc1oc(-c2ccccc2)nc1CN1C(=O)C(C)N=C(c2ccccc2F)c2cc(Cl)ccc21 (configuration not stated)	u	i	-28.6%	i
COC(=O)C1=C(c2cccc3c2S(=O)(=O)c2ccccc2-3)C[C@@H]2CC[C@H]1N2C(=O)N1CCc2cc(OC)c(OC)cc2C1	u	i	-0.1%	20µM*
Cc1ccccc1-n1nc(C)c2c1NC(=O)CSC2c1ccc(Cl)cc1 (configuration not stated)	17.8µM*	i	x	i
CC1(C(=O)O)CC12c1ccccc1-c1ccccc12 (configuration not stated)	3.16µM*	i	-20.2%	x
Cc1cc(O)c2c(c1)OC(C)(C)C1=C2CC(C)CC1 (configuration not stated)	12.6µM*	i	22.2%	i
CCc1ccc(NC(=O)CN2CC(c3ccccc3)CC2=O)cc1 (configuration not stated)	10.2%	i	1.2%	i
CC1=C(C(=O)N2CCC3(CC2)OCCO3)C2(CCC(C)CC2)OC1=O (configuration not stated)	13.4%	i	-2.0%	i
OCC1OC(O)CC(O)C1O (configuration not stated)	22.5%	i	-1.0%	i
Cc1ccc(-n2c(=S)[nH]c3ccccc3c2=O)cc1F	u	i	u	i
C[C@]12C=CC(=O)C=C1CC[C@@H]1[C@@H]2CC[C@]2(C)C(=O)CC[C@@H]12	1.3%	i	-6.4%	i
O=c1[nH]c(O)c(C=NCCc2ccccc2)c(=O)[nH]1	9.4%	i	4.6%	i
COC(=O)C1=C(c2ccc3ccccc3c2)C[C@@H]2CC[C@H]1N2C(=O)N1CCCCC1	20µM*	i	0.4%	u
COc1cccc(NC(=O)N2CCc3nc(Nc4ccc(C(C)C)cc4)ncc3C2)c1	12.6µM*	u	29.9%	i
COC(=O)N1CCN(C(=O)Cc2ccc(Cl)c(Cl)c2)C(CN2CCCC2)C1 (configuration not stated)	x	x	1.6%	x
CCCCCCN1CCN(c2ccccc2Cl)CC1	-1.6%	i	-6.8%	i
Cc1ccc2n1Cc1cnnn1-c1ccccc1-2	10µM*	i	1.2%	i
Cc1cccc(-n2c(-c3cccs3)nc3ccccc3c2=O)c1	20µM*	i	11.9%	i
C=CCn1c(O)c(C(CC)=NCCC2=CCCCC2)c(=O)[nH]c1=O	17.8µM*	i	x	i
Cc1ccccc1-n1nc(C)c2c1NC(=O)CSC2c1ccc(N(C)C)cc1 (configuration not stated)	0.0%	i	x	u
O=C(Oc1ccc(Cl)cc1)N1CCOCC1	20µM*	i	5.3%	i
Cc1ccccc1CN1C(=O)C(C)N=C(c2ccccc2)c2ccccc21 (configuration not stated)	14.1µM*	i	x	i
C[C@H](CCC(=O)O)[C@H]1CC[C@H]2[C@@H]3CC[C@@H]4C[C@H](O)CC[C@]4(C)[C@H]3CC[C@]12C	1.1%	i	5.01µM*	i
C=CP(=O)(O)c1ccccc1	15.1%	i[9.22 µM]	0.2%	i
CCOC(=O)C1(c2ccccc2)CCN(CCc2ccc(NC(=O)CCC(=O)O)cc2)CC1	-10.1%	i	2.4%	i
COC(=O)C1=C(c2ccc(OC(F)(F)F)cc2)C[C@@H]2CC[C@H]1N2C(=O)N1CCCCC1	35.5µM*	i	-21.9%	u
CCOc1ccc(N2CC(c3nc4ccccc4n3CCC3CCCCC3)CC2=O)cc1 (configuration not stated)	25.1µM*	i	x	i
